# Sampled rows, rich in hits. Any-hit rate of the full collection: about 4.1%.
# tim10-1 inh: growth inhibitors of tim10-1 mutant yeast, primary screen, luminescence, uHTS. S. cerevisiae tim10-1 ts strain growth, BacTiter-Glo, 24 h. inhibition, % at 20 µM. 330,000 compounds, 2.2% hits. AID 463190, 2010;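 active = inhibition of at least 40%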;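 note: mutant grown at 25 °C; 0% = DMSO wells with yeast and 100% = wells holding no yeast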
# TIM10 inh: growth inhibitors of isogenic TIM10 control yeast, primary screen, counter-screen for tim10-1 yeast inhibitor project, luminescence, uHTS; 330,000 compounds, 1.4% hits; S. cerevisiae TIM10 strain growth, BacTiter-Glo luminescence, 24 h; inhibition, % at 10 µM;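 active = inhibition of 40% or more at the single tested concentration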;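 note: wild-type TIM10 isogenic control strain grown at permissive 25 °C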
# NALP1 yeast inh: NALP1 inflammasome inhibitors in reconstituted yeast, colorimetric, S. cerevisiae, triplicate retest; S. cerevisiae NALP1/ASC/caspase-1 growth, X-gal OD620, 72 h; inhibition, % at 10 µM; 280,000 compounds, 0.61% hits; AID 2071, 2009; in the data active = inhibition mostly above about 24%, no sharp cut-off; inactive = mostly below about 32%
# PfHsp90 yeast 2: growth inhibition of PfHsp90-expressing yeast, primary screen, antimalarial PfHsp90 inhibitor project, S. cerevisiae, BacTiter-Glo luminescence, single point, set 2; BacTiter-Glo ATP, 48 h; yeast lacking PDR1 and PDR3 efflux regulators; inhibition, % at 9.4 µM; 310,000 compounds, 0.32% hits; AID 504621, 2011;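 active = every replicate shows inhibition above about 80%, whatever the replicate mean, limit read from the data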;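 note: 0% = DMSO neutral controls and 100% = 20 µM radicicol positive controls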
# tim23-1 inh: growth inhibitors of tim23-1 mutant yeast, primary screen, luminescence, uHTS. S. cerevisiae tim23-1 growth, BacTiter-Glo luminescence, 24 h. inhibition, % at 20 µM. 330,000 compounds, 1.3% hits;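 active = growth inhibition of the mutant yeast at or above 50%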;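 note: temperature-sensitive mutant grown at 25 °C; plate controls were DMSO-treated mutant yeast for no effect and medium wells lacking yeast for full effect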
# NALP3 yeast inh: NALP3 inflammasome inhibitors in reconstituted yeast, primary screen, luminescence, uHTS; inhibition, % at 10 µM; AID 2825, 2010; 330,000 compounds, 0.39% hits; Yeast reconstituted NLRP3/ASC/caspase-1, beta-gal luminescence, 24 h;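 active = inhibition of 50% or more; inactive = inhibition below 50%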;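 note: plate controls were induced DMSO wells for no effect and uninduced yeast grown without galactose for full effect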
# tim10-1 conf: growth inhibitors of tim10-1 mutant yeast, confirmation, single concentration, luminescence, S. cerevisiae | shares compounds with tim10-1 inh | S. cerevisiae tim10-1 ts strain growth, BacTiter-Glo, 24 h | inhibition, % at 20 µM | 7,400 compounds, 56% hits | AID 463213, 2010;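 active = inhibition of yeast growth at or above a set limit in either of two repeat tests at 20 µM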;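 note: tim10-1 mutant grown at permissive 25 °C to find synthetic lethal compounds; 0% = DMSO yeast wells and 100% = medium wells without yeast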
# Active calls of the source: *; . = not tested or not shown.
SMILES,tim10-1 inh,TIM10 inh,NALP1 yeast inh,PfHsp90 yeast 2,tim23-1 inh,NALP3 yeast inh,tim10-1 conf
CCN(C(=O)COC(=O)CCc1ccc(OC)cc1)c1c(N)n(Cc2ccccc2)c(=O)[nH]c1=O,-11,0,.,-10,-1,10,.
COc1cccc(-c2nn3c(-c4cccc(C)c4)nnc3s2)c1,44*,19,-1,-6,28,-1,25
O=C(/C=C/c1ccccc1Cl)NCc1ccccc1,15,1,-8,1,11,25,.
Cc1ccc(/C=N/NC(=O)CSCc2ccc(Cl)cc2)cc1,40*,39,7,8,42,36,25
Cc1ccc2ccc3cccnc3c2n1,.,.,.,10,.,.,.
Cc1ccc(NC(=O)c2sc3ncnc(N4CCN(c5ccccn5)CC4)c3c2C)c(C)c1,48*,13,15,-9,34,7,24
CC(C)N=C1NN=C(c2ccc(Cl)c(Cl)c2)CS1,48*,12,21,-8,36,15,25
O=S(=O)(c1ccc(Cl)cc1)N1CCC2(CC1)OCCN2S(=O)(=O)c1cccs1,48*,-3,.,-8,27,2,29*
CN(C)c1ccc(S(=O)(=O)NCC(=O)N2CCN(c3ccccc3)CC2)cc1[N+](=O)[O-],-10,11,.,5,0,33,.
CCSC1(SCC)N=C(N)C2(C#N)C(c3ccc(OC)c(OC)c3OC)C12C#N (stereo not drawn),61*,33,.,7,14,19,62*
CCOc1ccc2nc(NCCCNS(=O)(=O)c3ccccc3)c(C#N)cc2c1,42*,3,-5,-7,21,1,19
CCN(Cc1cnn(C)c1)C(=O)c1ccc2nc(Cc3cccc(Cl)c3)oc2c1,9,8,9,21,23,13,.
N#CCSc1nc2c(cc1C#N)CCCCCC2,28,-23,7,-4,28,26,.
Cc1cc(OC(C)C(=O)Nc2ccncc2)ccc1Cl (stereo not drawn),1,-65,16,-10,-67,0,.
CNC[C@H](NC[C@@H](NCCCc1ccccc1)c1ccccc1)[C@H](C)O,-24,4,5,-6,-19,14,.
COc1ccc2nc3sc(C(=O)N4CCN(C)CC4)cc3cc2c1,-20,11,5,0,5,21,.
CC(C)c1ccc(NC(=O)N2CCN(S(=O)(=O)c3ccccc3)CC2)cc1,41*,5,1,-16,22,18,15
CCOC(=O)C1CCN(c2cc3c(cc2NC(=O)c2ccccc2OCC)n(C)c(=O)n3C)CC1,48*,-20,6,-53,30,24,0
CCOc1ccccc1NC(=O)/C(C#N)=C/c1c(C)nn(-c2ccccc2)c1Cl,5,-3,18,32,-8,20,.
CCc1cccc2sc(N(CCCN3CCOCC3)C(=O)CS(=O)(=O)c3ccccc3)nc12,21,21,.,-14,30,12,.
CCN1CCN(S(=O)(=O)c2ccc(Cl)c(C(=O)N(C)Cc3ccccc3)c2)CC1,98*,9,.,4,20,5,10
CN(C1CCCCC1)S(=O)(=O)c1ccc(NC(=O)c2ccc(Br)o2)cc1,52*,30,29,3,43,20,42*
CC1(C)CC2CC(C)(CN2C(=S)Nc2ccccc2)C1 (stereo not drawn),3,21,2,-6,32,-5,.
CC(C)C[C@@H](CSc1ccc(Br)cc1)N1CCN(CC(C)C)CCC1=O,40*,0,-7,.,4,23,32*

# Compound activity from PubChem BioAssay.
